Some test systems named below: DU-145 prostate; K-562 leukemia; MALME-3M melanoma; MDA-MB-231 breast; RXF 393 renal; SF-268 CNS; SF-295 CNS; SF-539 CNS; UACC-257 melanoma; HCT-15 colon; HT29 colon; SNB-75 CNS; SNB-19 CNS; U251 CNS; PC-3 prostate; SK-MEL-5 melanoma; UACC-62 melanoma; LOX IMVI melanoma; SK-MEL-28 melanoma; M14 melanoma.
Holding throughout (test): NCI-60 one-dose screen, 48 h (100 = growth as untreated, 0 = no growth, -100 = all killed)
Details in all cases: 10 µM unless noted

About 83,000 compounds went through this panel and 20% of them were active in at least one assay; those are over-represented in the sample as a whole.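 Growth was measured after 48 h exposure to one concentration of compound in 96-well plates. Values under 10 count as active.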 Unmarked numbers belong to inactive results. Activity calls are given as the source filed them.

Consider `CCCCCCn1c(-c2ccc(C(=O)O/N=C(\N)c3ccc(OC)cc3)cc2)nc(-c2ccccc2)c1-c1ccccc1`, for which the growth in the experiment with DU-145 prostate is -73.6% (active); in the experiment on K-562 leukemia, -35.3% (active); in the experiment on MALME-3M melanoma, -18.2% (active); in the experiment with MDA-MB-231 breast, -24% (active); in the experiment with RXF 393 renal it was -59.6% (active); in the experiment on SF-268 CNS it was 3.04% (active). Further, the growth with SF-295 CNS was 1.78% (active); in the experiment with SF-539 CNS, -84.1% (active); in the experiment on UACC-257 melanoma, 48.3%; in the experiment on HCT-15 colon, -41.1% (active); in the experiment on HT29 colon, 22%; in the experiment on SNB-75 CNS, -20.3% (active). Also, the growth is 32.5% with SNB-19 CNS; -42.9% (active) in the experiment with U251 CNS; 3.94% (active) in the experiment on PC-3 prostate; 49.9% in the experiment with SK-MEL-5 melanoma; 18.1% in the experiment with UACC-62 melanoma; -91.6% (active) with LOX IMVI melanoma. The growth with SK-MEL-28 melanoma was 42.1%.
As to `CCOC(=O)C1=C(N)Oc2c(sc3c(C)cccc23)C1c1ccc(F)cc1` (stereo unspecified), the growth is 12.1% in the experiment on DU-145 prostate; 4.54% (active) in the experiment on K-562 leukemia; 52.7% in the experiment with MALME-3M melanoma; 27.8% with MDA-MB-231 breast; -7.13% (active) in the experiment on RXF 393 renal; 38.2% with SF-268 CNS. Moreover, the growth was 0.881% (active) in the experiment with SF-295 CNS; -1.53% (active) in the experiment on SF-539 CNS; 59.2% with UACC-257 melanoma; 6.3% (active) in the experiment with HCT-15 colon; 2.47% (active) in the experiment with HT29 colon; -4.15% (active) in the experiment with SNB-75 CNS. For the same compound, the growth in the experiment on SNB-19 CNS is 26.3%; in the experiment on U251 CNS, 19.4%; in the experiment on PC-3 prostate, 12%; in the experiment on SK-MEL-5 melanoma it was 16.3%; in the experiment with UACC-62 melanoma, 17.4%; in the experiment on LOX IMVI melanoma, 14%. Further, in the experiment with SK-MEL-28 melanoma, the growth is 56.8%.
Take `COC(=O)CCC/C=C\C[C@H]1C=CC(=O)/C1=C/C[C@@H](O)CCc1cccc(C(F)(F)F)c1`: the growth in the experiment with DU-145 prostate is 2.5% (active); in the experiment on K-562 leukemia, 1.71% (active); with MALME-3M melanoma it was 58.4%; with RXF 393 renal it was -73.5% (active); with SF-268 CNS, -2.42% (active); in the experiment with SF-295 CNS, -21.1% (active). In addition, the growth is -14.1% (active) in the experiment on SF-539 CNS; -6.49% (active) with UACC-257 melanoma; -32.4% (active) with M14 melanoma; -5.76% (active) in the experiment with HCT-15 colon; -30.6% (active) with HT29 colon; 97.9% with SNB-75 CNS. For the same compound, the growth in the experiment on SNB-19 CNS was 4.49% (active); with U251 CNS, -84.3% (active); with PC-3 prostate, -39% (active); in the experiment on SK-MEL-5 melanoma, -83.3% (active); in the experiment on UACC-62 melanoma it was -60% (active); in the experiment on LOX IMVI melanoma, -64.2% (active). Moreover, the growth with SK-MEL-28 melanoma was -45.9% (active).
With `O=C1CCC/C=C\C[C@H]2C=CC(=O)/C2=C/C[C@H](CCc2cccc(C(F)(F)F)c2)O1`, the growth is -44.6% (active) in the experiment on DU-145 prostate; 0.315% (active) in the experiment with K-562 leukemia; -25.5% (active) in the experiment with MALME-3M melanoma; -81.9% (active) in the experiment with RXF 393 renal; -39% (active) in the experiment with SF-268 CNS; -22.9% (active) with SF-295 CNS. Besides, the growth in the experiment with SF-539 CNS was -56.7% (active); in the experiment on UACC-257 melanoma it was -34.7% (active); in the experiment on M14 melanoma, -30.9% (active); in the experiment with HCT-15 colon, -10.8% (active); with HT29 colon, -31.9% (active); in the experiment on SNB-75 CNS, 15.2%. For the same compound, the growth was -17.1% (active) with SNB-19 CNS; -93% (active) in the experiment with U251 CNS; -20.7% (active) with PC-3 prostate; -82.8% (active) in the experiment on SK-MEL-5 melanoma; -45.9% (active) with UACC-62 melanoma; -72.6% (active) in the experiment on LOX IMVI melanoma. In the experiment on SK-MEL-28 melanoma, the growth is -39.5% (active).
Regarding `N#CC1=C(N)Oc2c(sc3c(Br)cccc23)C1c1ccc([N+](=O)[O-])cc1` (stereo unspecified), the growth was 8.77% (active) in the experiment on DU-145 prostate; 7.66% (active) in the experiment with K-562 leukemia; 93.2% in the experiment on MALME-3M melanoma; 17.6% in the experiment with RXF 393 renal; 13.5% in the experiment with SF-268 CNS; -5.7% (active) in the experiment with SF-295 CNS. Moreover, the growth in the experiment with SF-539 CNS is -18% (active); with UACC-257 melanoma, 87.1%; in the experiment on M14 melanoma, 3.87% (active); with HCT-15 colon it was 7.43% (active); in the experiment with SNB-75 CNS, 25.8%; in the experiment with SNB-19 CNS, 30.8%. Moreover, the growth in the experiment on U251 CNS is 14.6%; in the experiment on PC-3 prostate, 13.6%; in the experiment on SK-MEL-5 melanoma it was 0.865% (active); in the experiment with UACC-62 melanoma, 15.2%; in the experiment on LOX IMVI melanoma it was -11.3% (active); in the experiment with SK-MEL-28 melanoma, 61.4%.
Regarding `Clc1ccc2c(c1)N(CCCN1CCCC1)c1ccccc1S2`, the growth in the experiment on DU-145 prostate was 59.1%; with K-562 leukemia it was 0.508% (active); in the experiment on MALME-3M melanoma, 7.63% (active); in the experiment with RXF 393 renal it was 23.6%; in the experiment on SF-268 CNS it was 30%; in the experiment on SF-295 CNS, 54.6%. Further, the growth was 15.3% in the experiment with SF-539 CNS; 85.8% with UACC-257 melanoma; 17.6% with HCT-15 colon; 21% with HT29 colon; 75.4% with SNB-75 CNS; 58.1% in the experiment with SNB-19 CNS. Also, the growth is 36.9% in the experiment on U251 CNS; 18.6% in the experiment with PC-3 prostate; -86.5% (active) in the experiment with SK-MEL-5 melanoma; -36.5% (active) in the experiment on UACC-62 melanoma; -52.5% (active) in the experiment on LOX IMVI melanoma; 42.3% in the experiment on SK-MEL-28 melanoma.
Consider `O=C(O)c1cn(C2CC2)c2cc(N3CCN(C(=O)Nc4nc(-c5ccccc5)cs4)CC3)c(F)cc2c1=O`, for which the growth in the experiment on DU-145 prostate was 17.2%; in the experiment with K-562 leukemia, 17.1%; with MALME-3M melanoma, 23.9%; in the experiment on RXF 393 renal, 42.7%; with SF-268 CNS, 23.3%; in the experiment with SF-295 CNS, 10.6%. The growth in the experiment with SF-539 CNS was 21%; in the experiment on UACC-257 melanoma, 9.92% (active); in the experiment on M14 melanoma, 31.6%; in the experiment on HCT-15 colon, 29.9%; in the experiment with HT29 colon, 4.04% (active); in the experiment with SNB-75 CNS, 9.5% (active). Further, the growth in the experiment with SNB-19 CNS was 21.6%; with U251 CNS, 9.17% (active); in the experiment with PC-3 prostate it was 11.3%; in the experiment on SK-MEL-5 melanoma, 3.08% (active); in the experiment on UACC-62 melanoma it was 15.2%; in the experiment on LOX IMVI melanoma, -81.8% (active). Further, in the experiment on SK-MEL-28 melanoma, the growth was 52.9%.

These data come from PubChem BioAssay (NCI).
